According to PubChem BioAssay AID463173 (ICCB-Longwood Screening Facility, Harvard Medical School, 2010):
About 1,700 (3.3%) of roughly 52,000 compounds were called active. The sample as a whole holds a higher share of actives than the screen did. Unmarked numbers belong to inactive results. Rule as the data show it: active = survival mostly below about 52% (no sharp cut-off); inactive = mostly above about 56%.

What follows are compounds tested on Wild type (assay: S. aureus survival, RN4220 and DeltatarO strains – OD600, teichoic acid synthesis inhibitors, primary screen (AID 463173)). Conditions: S. aureus RN4220 wild type/DeltatarO growth, OD600, 18 h, hits give low values, screened at 18.75 µg/mL (by protocol).

Point of comparison: COc1ccc(N2CCN(CC(O)COc3ccc(C)cc3C)CC2)cc1 (stereo unspecified), survival 87%. Against it:
- CCOC(=O)c1c(C)[nH]c(C)c1S(=O)(=O)N1CCC(C(=O)NCc2cccc(C)c2)CC1 — lower, 76%
- COC(=O)C1=C(C)Nc2nc3ccccc3n2C1c1ccccc1 (stereo unspecified) — higher, 91%
- CC(=O)NC1CC(=O)N(c2ccc3c(c2)OCCO3)C1 (stereo unspecified) — lower, 66%
- COc1ccc(Cl)cc1-n1nnc(-c2nc(-c3ccc4c(c3)OCO4)no2)c1C — lower, 71%
- COc1cccc(OCc2nc3ccccc3n2C)c1 — lower, 84%
- COc1ccc(OCC(O)Cn2c(C(C)C)nc3ccccc32)cc1 (stereo unspecified) — higher, 107%
- COc1ccc(OCc2nc3ccccc3n2C(C)C)cc1 — higher, 102%
- Cc1nc2ccccc2n1C(C)c1ccccc1 (stereo unspecified) — higher, 111%
- CCCc1nc2ccccc2n1CC(O)COc1ccccc1 (stereo unspecified) — higher, 103%
- Cc1cc(C)n2c(Nc3cccc(C(F)(F)F)c3)c(-c3ccsc3)nc2n1 — higher, 89%
- O=C(c1cccs1)N1CCCc2ccccc21 — higher, 124%
- COc1ccc(-n2ncc3c(NC(C)(C)CO)ncnc32)cc1 — lower, 59%
- Cc1cc(Br)ccc1NC(=O)c1cc2c(s1)-c1ccccc1SC2 — lower, 78%
- CCN(CC)c1ccc(NC(=O)CCc2nc3cccnc3n2Cc2cccs2)c(C)c1 — lower, 73%
- Cc1ccc(-c2nc(C)c(CCNS(=O)(=O)c3ccccc3F)s2)cc1 — lower, 67%
- CCOc1ccc(S(=O)(=O)NCCc2sc(-c3ccc(C)cc3)nc2C)cc1 — lower, 73%
- COc1ccc(N2CC(NC(=O)c3cc4ccccc4o3)CC2=O)cc1OC (stereo unspecified) — lower, 70%
- CCc1nc(SCC(=O)O)c(C#N)cc1C — higher, 96%
- O=c1c2c([nH]n1-c1ccccc1)CCCC2 — higher, 123%
- COc1ccc(NC(=O)c2ccc3c(c2)c(C)c(C)n3Cc2ccc(F)cc2)c(OC)c1 — lower, 59%
- Cc1nc(-c2cccc(F)c2)sc1CCNC(=O)C(=O)Nc1ccc2c(c1)OCCO2 — lower, 68%
- COc1ccc(-c2cc(C(F)(F)F)nc(SCC(=O)N3CCCCC3C)n2)cc1OC (stereo unspecified) — lower, 69%
- COc1ccc(-c2cc(C(F)(F)F)nc(SCCC(=O)N3CCN(C)CC3)n2)cc1 — higher, 108%
- COc1ccc(-c2cc(C(F)(F)F)nc(SCC(=O)N3CCCCC3)n2)cc1OC — higher, 90%
- COc1ccc(-c2cc(C(F)(F)F)nc(SCC(=O)N3CCCCC3)n2)cc1 — higher, 97%
- Cc1cc(C)n(-c2nc3cc(Cl)c(Cl)cc3nc2Nc2ccc(F)cc2C)n1 — lower, 82%
- Cc1oc(C(C)(C)C)cc1C(=O)NC(Cc1ccccc1)C(=O)O (stereo unspecified) — higher, 98%
- Cc1ccc(CNC(=O)C2CCN(c3ncnc4c3nc3n4CCCCC3)CC2)cc1 — lower, 85%
- COc1ccccc1N1CCN(C(=O)c2cc(-c3ccccc3O)on2)CC1 — lower, 66%
- COc1ccccc1N1CCN(C(=O)c2cc(-c3ccc(F)cc3)on2)CC1 — lower, 73%
- COc1ccc(-c2cc(C(=O)N3CCN(c4ccc(F)cc4)CC3)no2)cc1OC — lower, 72%
- COc1cccc(-c2cc(C(=O)N3CCN(c4ccc(F)cc4)CC3)no2)c1 — lower, 78%
- COc1ccc(N2CCN(C(=O)c3cc(-c4ccc(C)c(F)c4)on3)CC2)cc1 — higher, 106%
- O=C(c1cc(-c2ccc(O)cc2)on1)N1CCN(c2ccccc2)CC1 — lower, 51%
- CCn1c(CCNC(=O)C2CCCO2)nnc1SC (stereo unspecified) — higher, 94%
- COc1cccc(N2CCN(C(=O)CN3CCSc4ccc(S(=O)(=O)N(C)C)cc43)CC2)c1 — lower, 72%
- Cc1ccc2ccc(C(Nc3ccccn3)c3ccccc3)c(O)c2n1 (stereo unspecified) — lower, 69%
- Cc1ccnc(NCc2cccc3ccccc23)c1 — higher, 115%
- Oc1cccc(C(Nc2ccccn2)c2ccc3cccnc3c2O)c1Cl (stereo unspecified) — lower, 76%
- Oc1c(C(Nc2ccccn2)c2ccccc2F)ccc2cccnc12 (stereo unspecified) — higher, 135%
- COc1ccc(C(=O)NC(c2ccc(Cl)cc2)c2cc(Cl)c3cccnc3c2O)cc1 (stereo unspecified) — lower, 79%
- CCOc1cc(C(Nc2cc(C)ccn2)c2ccc3cccnc3c2O)ccc1OC (stereo unspecified) — higher, 145%
- Cc1ccnc(NC(c2cccc(O)c2)c2ccc3ccc(C)nc3c2O)c1 (stereo unspecified) — lower, 74%
- Cc1ccc(O)c(CNc2cccc3cccnc23)c1 — higher, 107%
- CCCN(C(=O)c1nn(-c2ccc(OC)c(Cl)c2)c(=O)c2c1c1ccccc1n2C)c1ccccc1F — lower, 74%
- CCOc1ccccc1CNC(=O)Cn1c(-c2ccccc2)cc(C(C)=O)c1C — lower, 67%
- COC(=O)COc1ccc(S(=O)(=O)N2CCCCC2)cc1C — higher, 117%
- O=C(/C=C/c1ccccc1)NC1CCSC1=O (stereo unspecified) — higher, 108%
- O=C(CNS(=O)(=O)c1ccc(Cl)cc1)NC1CCCC1 — higher, 103%
- O=C(CS(=O)(=O)c1cccc2nsnc12)N1CCN(c2ccccc2F)CC1 — higher, 94%
- Cc1ccc(NC(=O)Nc2nnc(N(C)Cc3ccccc3)s2)cc1 — higher, 101%
- COc1ccc2c(c1)c(CC(=O)Nc1ccc(C(C)=O)cc1)c(C)n2C(=O)c1ccc(Cl)cc1 — lower, 71%
- CN1CCc2c(sc3c2C(=O)NC(c2ccc(OC(=O)c4ccc(Cl)cc4)cc2)N3)C1 (stereo unspecified) — lower, 75%
- CCOC(=O)c1ccc(NC(=O)CSc2cn(CC(=O)N3CCCC3)c3ccccc23)cc1 — higher, 89%
- COc1ccc(CNc2oc(COc3cccc(C)c3)nc2C#N)cc1 — lower, 63%
- COc1ccc(-c2nc(C)c(CCNS(=O)(=O)c3cc(Cl)ccc3Cl)s2)cc1 — the same, 87%
- CCOc1cc(C(=O)NCCc2csc3nc(-c4ccccc4F)nn23)cc(OCC)c1OCC — the same, 87%
- O=C(CCn1nnc(-c2cccs2)n1)NC1CCCCC1 — higher, 115%
- Cc1cccc(NC(=O)c2ccccc2)n1 — higher, 107%
- COc1ccc(C(Nc2ccccn2)c2ccc3ccc(C)nc3c2O)cc1C (stereo unspecified) — lower, 62%
- Cc1ccc(C)c(N2CCN(S(=O)(=O)c3cn(C)c(C)n3)CC2)c1 — lower, 68%
- Cc1nc(S(=O)(=O)N2CCN(c3ccccc3F)CC2)cn1C — higher, 121%
- COc1cc(NC(=O)CC(C)S(=O)(=O)c2cc3c4c(c2)CCN4C(=O)CC3)cc(OC)c1 (stereo unspecified) — lower, 76%
- C=CCN1C2=NCCCN2c2ccccc21 — higher, 113%
- COC(=O)CSc1nc(-c2ccccc2)cc(C(F)(F)F)n1 — higher, 111%
- O=C(CSc1nc(-c2cccs2)cc(C(F)(F)F)n1)Nc1ccccc1Cl — higher, 99%
- COC(=O)c1ccccc1NC(=O)CSc1cc(-c2ccccc2)nc(C)n1 — higher, 92%
- CCOc1ccccc1NC(=O)CSc1nc(-c2cccs2)cc(C(F)(F)F)n1 — lower, 83%
- COc1cccc(-n2c(=O)c3c4c(sc3n(Cc3ccccc3C#N)c2=O)CCCC4)c1 — lower, 80%
- COc1ccc(C(CNC(=O)c2oc3cc(C)c(C)cc3c2C)N2CCCCC2)cc1 (stereo unspecified) — higher, 102%
- Cc1ccc(NC(=O)C2CCN(C(=O)c3cnn(-c4ccccc4)c3-n3cccc3)CC2)cc1C — lower, 84%
- COc1ccc(CCNC(=O)c2ccc3c(c2)ncn3-c2ccc(C(C)C)cc2)cc1OC — lower, 80%
- COC(=O)CSc1nc2cc(OC)c(OC)cc2cc1C — higher, 110%
- COc1cc(C2C(=O)N(C3CCCCC3)CC(=O)N2CCC2=CCCCC2)ccc1OC(C)C (stereo unspecified) — higher, 135%
- Cc1cc(-c2nc3ccccc3s2)ccc1NC(=O)c1cc(Cl)ccc1Cl — higher, 92%
- COc1ccc(N2CCN(CC(O)COc3ccc(C(C)(C)C)cc3)CC2)cc1 (stereo unspecified) — the same, 87%
- COc1ccccc1N1CCN(CC(O)COc2cc(C)cc(C)c2)CC1 (stereo unspecified) — lower, 82%
- COc1ccc(N2CCN(CC(O)COc3c(OC)cccc3OC)CC2)cc1 (stereo unspecified) — lower, 81%
- COc1ccc(N2CCN(CC(O)COc3ccc(C(C)C)c(C)c3)CC2)cc1 (stereo unspecified) — lower, 85%
- C=CCc1ccccc1OCC(O)CN1CCN(c2ccccc2)CC1 (stereo unspecified) — lower, 54%

COc1ccc(OCc2nc3ccccc3n2C(C)c2ccccc2)cc1 (stereo unspecified) was tested, and the survival was -2% (active).
For CCC(C)Cn1c(COc2ccc(OC)cc2)nc2ccccc21 (stereo unspecified), the survival was -1% (active).
For Cc1ccc(OCc2nc3ccccc3n2CC(C)C)cc1, the survival was -1% (active).
With Cc1ccc(-c2nc(C)c(CCNS(=O)(=O)c3ccc(F)c(C(F)(F)F)c3)s2)cc1 the survival was -6% (active).
CCC1CCCCN1C(=O)CSc1nc(-c2ccc(OC)c(OC)c2)cc(C(F)(F)F)n1 (stereo unspecified) was tested, and the survival was -15% (active).
For CCC1CCCCN1C(=O)CSc1nc(-c2ccc(OC)cc2)cc(C(F)(F)F)n1 (stereo unspecified), the survival was -6% (active).
COc1ccccc1-c1cc(C(=O)N2CCN(c3ccccc3)CC2)no1 was tested, and the survival was -10% (active).
With COc1cccc(-c2cc(C(=O)N3CCN(c4ccccc4OC)CC3)no2)c1 the survival was -9% (active).
In the case of COc1ccc(-c2cc(C(=O)N3CCN(c4ccccc4)CC3)no2)cc1, the survival is reported as 16% (active).
Cc1ccnc(NC(c2ccccc2F)c2ccc3cccnc3c2O)c1 (stereo unspecified) was tested, and the survival was -8% (active).
Cc1ccc(C(Nc2ccccn2)c2ccc3cccnc3c2O)cc1 (stereo unspecified) was tested, and the survival was 6% (active).
For Cc1ccnc(NC(c2cc(C)ccc2O)c2ccc3cccnc3c2O)c1 (stereo unspecified), the survival was 3% (active).
With Cc1cccc(NC(c2cccc(Cl)c2)c2ccc3cccnc3c2O)n1 (stereo unspecified) the survival was 4% (active).
Cc1cccc(NC(c2ccccc2C)c2ccc3ccc(C)nc3c2O)n1 (stereo unspecified) was tested, and the survival was -3% (active).
With Cc1cccc(N2CCN(S(=O)(=O)c3cn(C)c(C)n3)CC2)c1C the survival was -3% (active).
For CC(C)(C)c1ccccc1NC(=O)CSc1nc(-c2cccs2)cc(C(F)(F)F)n1, the survival was 10% (active).
In the case of COC(=O)c1ccccc1NC(=O)CSc1nc(-c2ccccc2)cc(C(F)(F)F)n1, the survival is reported as 19% (active).
For Cc1ccc(C(C)C)c(OCC(O)CN2CCN(c3ccccc3F)CC2)c1 (stereo unspecified), the survival was -3% (active).
COc1ccccc1N1CCN(CC(O)COc2ccc(C)cc2C(C)(C)C)CC1 (stereo unspecified) was tested, and the survival was 2% (active).
With COc1ccc(N2CCN(CC(O)COc3ccccc3C(C)(C)C)CC2)cc1 (stereo unspecified) the survival was -3% (active).
